# Shown are actives, neighbours in structure and some others; about 18% of the full set was active somewhere.
# DT40 TDP1 no CPT = qHTS for Inhibitors of human tyrosyl-DNA phosphodiesterase 1 (TDP1): qHTS in cells in absence of CPT; DT40 Tdp1-/- hTDP1 cells, no CPT, ATP luminescence, 48 h; Potency, µM (series often up to 46.2 µM), inactives show top-dose activity change, negative = growth inhibition, hits mostly inhibitors; hit rate 15% among 420,000; AID 686978, 2013; note: nearly all actives have a fitted effect of over 55% in size
#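 Camptothecin absent (DMSO only). Human TDP1-complemented DT40 knockout cells, 400 cells/well, 37 °C for minimum 48 hr; ATP measured via CellTiter-Glo, 30 min dark incubation, luminescence.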
# VDR inh = inhibitors of human vitamin D receptor; P11473; VDR-SRC2-3 peptide fluorescence polarization, 2 h; Potency, µM, for the others: max response, negative = inhibition, most hits filed as inhibitors; hit rate 0.93% among 400,000; AID 504847
#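 Signal is fluorescence polarization, reporting how far test compounds block the interaction of VDR with the SRC2-3 coregulator peptide after a 2 h room-temperature incubation.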
# GCN5L2 inh = blocks human GCN5L2 histone acetyltransferase. hit rate 0.21% among 390,000. Q92830. Potency, µM (doses to about 58.9 µM), for inactives: at the top dose activity change, negative = inhibition, actives largely listed as inhibitors. GCN5L2 HAT assay, ThioGlo1 CoA-SH fluorescence. AID 504327
#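 Free CoA generated was detected with ThioGlo1 (50uM) fluorescence at Ex340nm/Em540nm, read immediately and after 20 min at room temperature. Enzyme, 20 nM in HEPES pH 7.5 buffer, saw compounds 15 min before adding 75uM H3(1-25) peptide and 70uM acetyl-CoA.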
# TDP1 cell CPT = DT40-hTDP1 cell growth loss with CPT | AID 686979 | hit rate 12% among 420,000 | Potency, µM (doses to about 46.2 µM), inactives show top-dose activity change, negative = growth inhibition, usual class: inhibitors | chicken DT40 Tdp1-/-;hTDP1 cells + 20 nM CPT, ATP luminescence, 48 h; note: nearly all actives have a fitted effect of over 55% in size
#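 Cell growth measured by CellTiter-Glo luminescence after a minimum 48 h, 37 C compound exposure with 20 nM CPT in Tdp1-knockout DT40 cells stably expressing hTDP1, seeded 400/well; qHTS titration format.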
# PLK1 PBD block = blocks phosphopeptide binding to human PLK1 polo-box domain. P53350. Plk1 PBD binding of FITC phosphopeptide, fluorescence polarization. Potency, µM, without a hit: max response, negative = inhibition, hits mostly inhibitors. hit rate 2.8% among 360,000; note: series mostly up to about 57 µM; nearly all actives have a fitted effect of over 65% in size
# Target sequence (P53350 whole entry, looked up, the tested form may be a part): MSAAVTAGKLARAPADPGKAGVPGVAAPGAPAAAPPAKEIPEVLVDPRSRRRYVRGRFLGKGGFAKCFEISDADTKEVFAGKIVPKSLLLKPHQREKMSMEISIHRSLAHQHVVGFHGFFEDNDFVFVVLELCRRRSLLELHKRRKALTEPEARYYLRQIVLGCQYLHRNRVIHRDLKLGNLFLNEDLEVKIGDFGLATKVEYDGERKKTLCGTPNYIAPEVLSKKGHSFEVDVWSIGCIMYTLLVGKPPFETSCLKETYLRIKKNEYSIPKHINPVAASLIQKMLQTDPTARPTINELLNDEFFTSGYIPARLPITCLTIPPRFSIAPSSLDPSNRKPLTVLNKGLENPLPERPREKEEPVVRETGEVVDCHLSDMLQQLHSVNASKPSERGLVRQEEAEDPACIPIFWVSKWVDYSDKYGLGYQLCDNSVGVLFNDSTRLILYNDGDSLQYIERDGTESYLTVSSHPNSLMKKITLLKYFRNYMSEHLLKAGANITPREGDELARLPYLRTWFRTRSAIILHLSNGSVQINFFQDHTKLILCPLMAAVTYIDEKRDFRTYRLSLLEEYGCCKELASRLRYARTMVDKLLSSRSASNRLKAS
# TDP1 inh = TDP1 (human) enzyme inhibition | Q9NUW8 | recombinant TDP1, AlphaScreen DNA substrate cleavage | Potency, µM (highest dose often 130 µM), inactives show at the top dose activity change, negative = inhibition, actives largely listed as inhibitors | hit rate 0.28% among 350,000; note: nearly all actives have a fitted effect of over 40% in size
#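 Recombinant E. coli-expressed Tdp1 (1 nM) preincubated with compound 15 min at RT, then 5'-biotin/3'-phosphotyrosine-FITC DNA substrate (15 nM) added for 5 min. AlphaScreen beads (10 ug/ml) added, 10 min RT; tyrosine-FITC cleavage read as signal loss.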
# Numbers without * were called inactive; ? = inconclusive; . = not tested or not shown; ! = not active in a repeat; [ ] = dose if it differs, or a comment. Calls come from the whole dose curve; as a rule, active = well fitted curve in the direction sought with a large enough effect; inconclusive = small, poorly fitted or top-dose-only effect, or another doubt; inactive = no such curve, though single readings can be large; an effect the other way counts as inactive or inconclusive. % is set by controls: 0 for no effect and ±100 for the full control effect; potency is the fitted concentration of half-maximal effect.
SMILES,DT40 TDP1 no CPT,VDR inh,GCN5L2 inh,TDP1 cell CPT,PLK1 PBD block,TDP1 inh
COc1ccc(CCNC(=O)c2cc3c(=O)n4ccccc4nc3n(CCN3CCOCC3)c2=N)cc1,2.6µM*,-14%,-8%,3.7µM*,-8%,6%
COc1ccccc1CNc1nc(=S)[nH]c2cc(OC)c(OC)cc12,?,5%,3%,?,-20%,.
CCCCOc1ccc(C(=O)NCCc2csc3nc(-c4ccccc4F)nn23)cc1,?,7%,-11%,26µM*,.,1%
O=c1c2ccccc2nc(-c2ccco2)n1CCc1ccc(O)cc1,5.8µM*,1%,-6%,?,-8%,.
COc1ccc(C(=O)N2c3ccc(F)cc3CCC2C)cc1OC (centres undefined),?,-7%,-10%,?,-6%,7%
COc1ccc(Nc2nc(-c3sc(C)nc3C)cs2)cc1,1.2µM*,0%,-3%,1.2µM*,-9%,.
CCOC(=O)N1CCN(C(=O)C[C@@H]2C[C@@]3(C(=O)OC)CCCCC=C3N(CCc3ccc(OC)c(OC)c3)C2=O)CC1,?,.,.,?,0%,.
O=C(NCC(=O)N1CCCCCC1)c1ccc(OC(F)F)cc1,-7%,-15%,-2%,3%,-15%,1%
O=C(NCCc1ccccc1)c1ccc(Cn2c(SCc3ccccc3F)nc3cccnc32)cc1,18µM*,0%,-12%,16µM*,.,9%
O=C(CCc1nc2ccccc2c(=O)[nH]1)NNC(=O)c1cccc(Cl)c1,-5%,-15%,-7%,-1%,0%,-7%
COc1ccc(C(C)=O)cc1COC(=O)c1c(C)noc1C,15µM*,-8%,0%,?,-15%,4%
CCOC(=O)c1c(C)oc2nc(C)nc(NC(C)c3ccccc3)c12 (centres undefined),16µM*,17%,6%,21µM*,.,6%
Cc1cccc(-c2nc3scc(CCNC(=O)c4ccccc4Cl)n3n2)c1,21µM*,5%,11%,?,.,5%
CC(C)(C)c1nnc(NS(=O)(=O)c2ccc(F)cc2)s1,?,79µM*,.,-29%,9.5µM*,.
COC(=O)c1cc2occc2n1CC(=O)Nc1ccc(N(C)C)cc1,-29%,2%,-3%,-23%,.,3%
CC(C)NC(=O)C1CCN(C(=O)c2cc3sccc3n2Cc2ccc(F)cc2)CC1,7.3µM*,-6%,-6%[0.501 µM],6.5µM*,2%,-1%
O=C(CCN1C(=O)S/C(=C\c2ccccc2)C1=O)NC1CCS(=O)(=O)C1 (centres undefined),-16%,9%,-20%,?,-2%,3%
CN1CCN(c2nc(-c3ccccc3C(F)(F)F)nc3ccccc23)CC1,-1%,?,-9%,-5%,.,.
CCO/C=C1/C(=O)N(c2ccc(OC)cc2)C(=O)c2ccccc21,-24%,-23%,-6%,-14%,17µM*,-10%
FC(F)(F)c1cc(-c2ccc3c(c2)OCO3)nc(NCc2ccco2)n1,?,1%,-16%,?,-7%,1%
COc1ccc(CNC(=O)CN2CCN(c3ccccc3)CC2)cc1,-2%,2%,19%,-8%,-12%,.
COc1ccc(CCNC(=O)CCS(=O)(=O)c2ccc3nc(C)sc3c2)cc1OC,-26%,-1%,13%,-10%,-5%,.
Cc1nn2c(C)c(C(=O)NCC(C)c3ccccc3)cnc2c1-c1ccccc1 (centres undefined),?,2%,-5%,?,.,5%
COc1ccc(CNC(=O)CN(C)S(=O)(=O)c2ccccc2)cc1,14%,-4%,-1%,-21%,8%,3%
CCOc1cc(C(=S)N2CCCC2)ccc1OCC(=O)Nc1c(C)cc(C)cc1C,16µM*,0%,1%,18µM*,-17%,-5%
SMILES,DT40 TDP1 no CPT,VDR inh,GCN5L2 inh,TDP1 cell CPT,PLK1 PBD block,TDP1 inh
Cn1ccnc1SCC(=O)N(C1CCCCC1)C1CCCCC1,15µM*,-21%,-8%,?,-6%,10%
O=C(Cc1ccc(Br)cc1)Nc1ncc([N+](=O)[O-])s1,13µM*,-18%,-3%,?,?,-6%
C#CCOc1ccc(C2C(C(=O)OC)=C(C)NC3=C2C(=O)c2ccccc23)cc1OCC (centres undefined),?,-4%,-4%,?,.,.
Cc1cccnc1CN1CCN(C(=O)c2cc(COc3ccc4ncccc4c3)on2)CC1,7.3µM*,5%,-3%,5.8µM*,-9%,3%
COc1ccc(S(=O)(=O)N(CCc2ccccc2)CC(=O)Nc2cccc(OC)c2)cc1,18µM*,5%,-7%,?,.,0%[12.3 µM]
O=C(O)CO,.,2%,3%,.,.,8%
CCOc1ccc(-n2c(-c3ccc(Cl)cc3)c[n+]3c2SCC3)cc1,2.1µM*,6%,-11%,1.8µM*,-3%,6%
CC(=O)Nc1ccc2c(c1)CCCC2,-1%,-1%,-4%,-11%,5%,1%
COc1ccc(NC(=O)C(OC(=O)CNC(=O)c2ccccc2)c2ccccc2)cc1F (centres undefined),.,.,.,.,.,1%
CC(=O)c1ccc(N2CCN(c3ccc4cc(S(=O)(=O)N5CCC(C)CC5)ccc4n3)CC2)cc1,7.3µM*!,19%,-4%,?,2%,6%
CCOC(=O)Nc1nc(-c2ccccc2)c(C(=O)c2ccccc2)s1,0.65µM*,7%,-15%,0.58µM*,-2%,0%
CCC(O)C1CCN(C(=O)c2cc(COc3ccc4ncccc4c3)on2)CC1 (centres undefined),3.7µM*,3%,-7%,4.1µM*,-4%,0%

# Screening results (PubChem)
